Activity calls are given as the source filed them. Unless noted, the rule behind the calls is not given here.

Test [1] can be described thus: compounds binding Alexa647 anti-His antibody – biochemical, small-molecule microarray, 635 nm fluorescence, artefact control for SMM control protein annotation, primary screen (AID 1128).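 Note: score merges feature fluorescence with signal-to-noise for each printed compound spot.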 The conditions noted are these: higher = more signal.
Test [2] deals with Human papillomavirus type 1a E7 protein (residues 1-88). The test is described as follows: HPV1a E7 small-molecule binders, primary screen, biochemical, small-molecule microarray, residues 1-88, 635 nm (AID 1129). To be noted: small-molecule microarray binding, fluorescence 635 nm; higher = more signal.
The target of test [3] is Focal adhesion kinase 1 (Homo sapiens) (UniProt Q05397). The test is described as follows: PTK2 protein binding on printed compound slides – biochemical, small-molecule microarray, 635/667 nm fluorescence, BSA, DTT, primary screen (AID 1130).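 Note: composite of spot emission at 667 nm and signal to noise over triplicate slides.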 The conditions noted are these: 635 nm fluorescence, higher = more signal.
Test [4] concerns Fibrinogen (Alexa647-labelled). The test is described as follows: Alexa647-fibrinogen binding to printed small molecules – biochemical, small-molecule microarray, 635/667 nm fluorescence, artefact control for SMM control-protein annotation, profiling panel (AID 1131).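 Note: z-score merges 667 nm fluorescence with per-spot signal-to-noise over triplicate slides.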 The conditions noted are these: fibrinogen-A647 binding fluorescence, higher = more signal.
Test [5] has as its target Follistatin (Homo sapiens) (UniProt P19883). The test is described as follows: FST protein binding to printed compounds – biochemical, small-molecule microarray, 635/667 nm fluorescence, primary screen (AID 1132). To be noted: 635 nm fluorescence, higher = more signal.
Test [6] addresses Fibroblast growth factor 2 (Homo sapiens) (UniProt P09038). As to the kind of experiment: basic fibroblast growth factor binding to printed compounds – biochemical, small-molecule microarray, 635/667 nm fluorescence, primary screen (AID 1133). The conditions noted are these: FGF2, fluorescence 635/667, higher = more signal.
Test [7] in a line: JC-1 mitochondrial potential readout, lung cancer cells – cell-based, A549, JC-1 fluorescence, basal, 24 h, 100 nL, profiling panel (AID 1138).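 Note: A549 lung adenocarcinoma cells under basal conditions with no added stimulus; test concentration not given here.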 To be noted: higher = more signal.
For a further test, the system named is Lefty1. The test is described as follows: Lefty1 protein binding to printed compounds – biochemical, small-molecule microarray, 635/667 nm fluorescence, primary screen (AID 1139). To be noted: fluorescence 635/667, higher = more signal.
Test [8] deals with wheat germ agglutinin (Triticum aestivum), Alexa647-labelled. The test is described as follows: Alexa647-WGA lectin binding to printed small molecules – biochemical, small-molecule microarray, 635/667 nm fluorescence, artefact control for SMM control-protein annotation, profiling panel (AID 1140).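 Note: score merges 667 nm feature emission with signal to noise over triplicate slides.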 The conditions noted are these: WGA-A647 binding, 635 nm fluorescence, higher = more signal.

Test [9] concerns the target Luciferin 4-monooxygenase (Photinus pyralis) (UniProt P08659). As to the kind of experiment: inhibition of purified Photinus pyralis luciferase – biochemical, luminescence, purified enzyme, 2006 set, primary screen (AID 1141).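 Note: cell-free assay with purified firefly luciferase at 100 ng per well in PBS; test concentration not given here.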 To be noted: purified firefly luciferase, SteadyGlo luminescence, 30 min; higher = more signal, called active from +8 up or from −8 down.
For test [10], the system named is Wnt5a (protein binding on small-molecule microarray). The test is described as follows: small molecules binding Wnt5a protein – biophysical, small-molecule microarray, 635/667 nm fluorescence, primary screen (AID 1142).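 Note: fluorescence read at 667 nm with signal to noise per printed feature.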 The conditions noted are these: 635 nm fluorescence, higher = more signal.
Test [11] can be described thus: ATP-based viability of Huh7 replicon cells – cell-based, CellTiter-Glo luminescence, basal, 48 h, cytotoxicity control for HCV replication inhibitor project, primary screen (AID 1143).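 Note: Huh7 hepatoma cells carrying a hepatitis C replication reporter with no stimulus; test concentration not given here.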 To be noted: higher = more signal, called active from +8 up or from −8 down. (In general: Replicon systems follow genome replication, usually without infectious particles.)
Test [12] in a line: Pseudomonas biofilm growth suppression – PAO1 strain, BacTiter-Glo luminescence, LB-PBS, primary screen (AID 1144). The conditions noted are these: P. aeruginosa PAO1 biofilm, 12 h, higher = more signal.
Test [13] in a line: basal CRE-LacZ reporter activity in PC12 – cell-based, unstimulated, primary screen (AID 1145). To be noted: no forskolin, luminescence, 4.5 h, higher = more signal, called active from +8 up or from −8 down.
A short description of test [14]: forskolin-driven CRE-LacZ activity in PC12 – cell-based, CRE-LacZ reporter, forskolin-stimulated, primary screen (AID 1146).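 Note: PC12 cells with 6xCRE LacZ reporter stimulated by forskolin 10 µM; beta-galactosidase reporter signal reflecting CREB driven transcription.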 To be noted: luminescence, 4.5 h, higher = more signal, called active from +8 up or from −8 down.
Test [15] has as its target Streptavidin (Streptomyces avidinii) (UniProt P22629). The test is described as follows: compounds binding control protein streptavidin – biophysical, small-molecule microarray, 635/667 nm fluorescence, artefact control for SMM compound annotation, primary screen (AID 1147).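 Note: signal reflects streptavidin binding to arrayed compounds as a control protein.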 The conditions noted are these: higher = more signal.
A short description of test [16]: probe aInhba binding on compound microarray – biochemical, small-molecule microarray, 635/667 nm fluorescence, primary screen (AID 1148).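 Note: score merges 667nm spot fluorescence with signal-to-noise for antibody binding to printed compounds.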 The conditions noted are these: higher = more signal.
The target in test [17] is Torsin-1A (Homo sapiens) (UniProt O14656). The test is described as follows: TOR1A wild-type binding on microarray – cell lysate, small-molecule microarray, lysate, 635/667 nm, primary screen (AID 1149). The conditions noted are these: COS7 hTOR1A-WT lysate, 635 nm fluorescence, higher = more signal.
Test [18] shares this target. As to the kind of experiment: torsin A mutant lysate binding on microarrays – cell lysate, small-molecule microarray, COS7 lysate, 635/667 nm fluorescence, primary screen (AID 1150).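 Note: score pools 667 nm emission and signal to noise measuring lysate protein binding.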 The conditions noted are these: COS7 hTOR1A mutant lysate, 635 nm fluorescence, higher = more signal.
In test [19] the test system is Sonic hedgehog protein (Shh). The test is described as follows: Sonic hedgehog microarray binding compounds – biochemical, small-molecule microarray, 635/667 nm fluorescence, primary screen (AID 1151).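 Note: Shh protein binding to compounds spotted on small-molecule microarray slides; score combines spot fluorescence intensity with signal-to-noise across triplicate slides.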 The conditions noted are these: 635 nm fluorescence, higher = more signal.

Chain of Fibroblast growth factor 2 (Homo sapiens) (P09038 whole entry, looked up): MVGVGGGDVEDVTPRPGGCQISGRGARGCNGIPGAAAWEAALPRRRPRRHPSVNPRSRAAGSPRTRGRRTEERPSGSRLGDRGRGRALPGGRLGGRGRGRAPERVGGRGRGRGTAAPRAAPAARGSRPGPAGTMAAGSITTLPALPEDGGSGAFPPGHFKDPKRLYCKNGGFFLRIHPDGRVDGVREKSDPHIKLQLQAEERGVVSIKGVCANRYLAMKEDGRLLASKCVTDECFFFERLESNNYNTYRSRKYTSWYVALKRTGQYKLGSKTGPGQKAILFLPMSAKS
Chain of Torsin-1A (Homo sapiens) (O14656 whole entry, looked up): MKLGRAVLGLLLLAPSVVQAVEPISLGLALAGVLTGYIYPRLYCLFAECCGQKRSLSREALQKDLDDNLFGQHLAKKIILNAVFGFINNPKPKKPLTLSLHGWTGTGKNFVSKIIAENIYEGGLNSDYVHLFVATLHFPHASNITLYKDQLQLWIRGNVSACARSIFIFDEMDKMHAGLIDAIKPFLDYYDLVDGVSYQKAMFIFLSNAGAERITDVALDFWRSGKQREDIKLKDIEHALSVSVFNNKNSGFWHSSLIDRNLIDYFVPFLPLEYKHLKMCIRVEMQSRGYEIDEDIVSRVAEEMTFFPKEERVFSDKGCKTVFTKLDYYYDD
Chain of Focal adhesion kinase 1 (Homo sapiens) (Q05397 whole entry, looked up): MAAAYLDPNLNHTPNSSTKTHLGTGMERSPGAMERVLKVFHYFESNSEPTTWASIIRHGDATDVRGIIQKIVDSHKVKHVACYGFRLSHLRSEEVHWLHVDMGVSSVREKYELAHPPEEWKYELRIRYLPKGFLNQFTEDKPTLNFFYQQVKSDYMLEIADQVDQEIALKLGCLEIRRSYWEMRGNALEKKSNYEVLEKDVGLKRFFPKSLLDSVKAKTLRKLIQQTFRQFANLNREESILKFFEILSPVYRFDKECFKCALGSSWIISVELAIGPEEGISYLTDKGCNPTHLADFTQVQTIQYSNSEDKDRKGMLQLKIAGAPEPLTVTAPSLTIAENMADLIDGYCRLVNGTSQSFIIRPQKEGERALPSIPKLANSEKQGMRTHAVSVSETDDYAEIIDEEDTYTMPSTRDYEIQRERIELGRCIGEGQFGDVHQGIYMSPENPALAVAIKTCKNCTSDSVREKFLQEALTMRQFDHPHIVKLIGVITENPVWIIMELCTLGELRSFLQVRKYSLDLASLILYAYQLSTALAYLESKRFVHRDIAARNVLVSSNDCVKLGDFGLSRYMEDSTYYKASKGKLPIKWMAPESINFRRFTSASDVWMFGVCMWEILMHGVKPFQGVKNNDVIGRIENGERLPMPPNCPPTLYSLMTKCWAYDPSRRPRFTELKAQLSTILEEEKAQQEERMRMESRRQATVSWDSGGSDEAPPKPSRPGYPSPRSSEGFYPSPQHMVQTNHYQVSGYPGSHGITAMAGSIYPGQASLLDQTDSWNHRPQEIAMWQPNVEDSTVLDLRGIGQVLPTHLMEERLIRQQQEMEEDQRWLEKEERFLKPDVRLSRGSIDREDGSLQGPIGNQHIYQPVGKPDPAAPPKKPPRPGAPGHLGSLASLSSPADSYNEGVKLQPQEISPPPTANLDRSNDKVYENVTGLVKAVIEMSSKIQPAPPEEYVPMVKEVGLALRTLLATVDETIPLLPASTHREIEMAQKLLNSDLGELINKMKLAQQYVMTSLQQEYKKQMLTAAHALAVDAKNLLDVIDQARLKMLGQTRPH
Chain of Follistatin (Homo sapiens) (P19883 whole entry, looked up): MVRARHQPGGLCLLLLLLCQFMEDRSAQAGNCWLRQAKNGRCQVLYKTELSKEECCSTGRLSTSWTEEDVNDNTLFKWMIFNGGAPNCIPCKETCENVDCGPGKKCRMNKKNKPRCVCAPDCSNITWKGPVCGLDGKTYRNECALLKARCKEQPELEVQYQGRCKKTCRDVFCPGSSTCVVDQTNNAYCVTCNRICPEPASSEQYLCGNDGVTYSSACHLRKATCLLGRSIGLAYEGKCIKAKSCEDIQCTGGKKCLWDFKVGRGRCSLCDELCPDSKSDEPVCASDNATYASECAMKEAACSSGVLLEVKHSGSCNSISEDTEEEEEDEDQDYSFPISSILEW
Chain of Luciferin 4-monooxygenase (Photinus pyralis) (P08659 whole entry, looked up): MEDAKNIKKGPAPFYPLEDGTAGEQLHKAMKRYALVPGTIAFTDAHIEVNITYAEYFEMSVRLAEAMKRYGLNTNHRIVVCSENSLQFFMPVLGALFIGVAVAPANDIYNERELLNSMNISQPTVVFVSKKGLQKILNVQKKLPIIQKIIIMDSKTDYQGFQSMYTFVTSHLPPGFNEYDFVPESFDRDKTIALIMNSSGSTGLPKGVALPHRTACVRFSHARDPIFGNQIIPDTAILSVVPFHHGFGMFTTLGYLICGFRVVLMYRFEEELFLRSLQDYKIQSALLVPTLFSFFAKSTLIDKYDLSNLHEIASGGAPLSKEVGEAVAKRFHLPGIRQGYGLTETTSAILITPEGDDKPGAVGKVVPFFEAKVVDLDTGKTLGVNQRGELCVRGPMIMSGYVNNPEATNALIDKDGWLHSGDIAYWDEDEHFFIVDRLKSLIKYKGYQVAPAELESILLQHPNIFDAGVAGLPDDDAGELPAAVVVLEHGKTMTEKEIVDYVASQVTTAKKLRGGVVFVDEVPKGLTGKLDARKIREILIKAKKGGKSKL
Chain of Streptavidin (Streptomyces avidinii) (P22629 whole entry, looked up): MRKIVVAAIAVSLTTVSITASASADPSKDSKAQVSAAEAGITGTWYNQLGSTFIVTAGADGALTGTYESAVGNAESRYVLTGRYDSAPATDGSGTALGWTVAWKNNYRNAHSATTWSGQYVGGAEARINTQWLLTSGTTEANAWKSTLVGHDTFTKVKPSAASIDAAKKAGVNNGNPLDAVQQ

For the compound `COC(=O)[C@@]1(Cc2ccccc2)N=C(c2ccc(OCCCO)cc2)O[C@H]1c1ccccc1N=[N+]=[N-]`, the composite z-score was 2.72 in test [1]; 1.14 in [2]; -0.0746 in [3]; 0.0857 in test [4]; 1.41 in test [5]; 1.53 in test [6]. Moreover, the composite z-score in the test on Lefty1 was 0.718; in test [8], 1.2; in test [10] it was 0.805; in test [15] it was -1.09; in test [16], 0.25; in the test with Torsin-1A (Homo sapiens) [17], 3.85. For the same compound, the figures for the composite z-score (with Torsin-1A (Homo sapiens) [18]; in [19]) were 3.84 and 2.07, respectively. Further, the z-score was 1.35 in test [7]; -13.8 (active) in test [9]; -4.03 (inactive) in [11]; -0.0344 (inactive) in test [12]; 2.95 (inactive) in test [13]; -1.52 (inactive) in test [14].

Consider `CC(C)C[C@@H]1NC(=O)[C@H]2C[C@@H](C(=O)NCCCCCNC(=O)CS)[C@@H](c3cccc(OCCO)c3)N2C1=O`, for which the composite z-score in [1] worked out at 2.41; in [2] it was 1.21; in test [3], 0.603; in test [4] it was 0.374; in test [5], 1.44; in [6], 1.7. In addition, the composite z-score in the test with Lefty1 is 1.35; in test [8], 0.195; in [10], 1.1; in test [15], 0.024; in [16], -0.0112; with Torsin-1A (Homo sapiens) [17], 1.07. Further, the composite z-score was 0.867 with Torsin-1A (Homo sapiens) [18] and 2.09 in test [19]. For the same compound, the z-score was -0.628 in test [7]; -1.15 (inactive) in test [9]; -1.07 (inactive) in [11]; 0.644 (inactive) in test [12]; 0.289 (inactive) in test [13]; 0.0824 (inactive) in [14].

With `CC(C)C[C@@H]1NC(=O)[C@@H]2C[C@H](C(=O)NCCCCCC[N+](C)(C)C)[C@H](c3ccc(O)cc3)N2C1=O`, the composite z-score in test [1] is 1.59; in test [2] it was 0.922; in [3] it was 0.11; in [4], 0.427; in [5], 1.18; in [6], 0.998. Also, the composite z-score with Lefty1 is 1.08; in [8], 0.56; in test [10], 0.0505; in [15], 0.313; in test [16], -0.0448; with Torsin-1A (Homo sapiens) [17], 1.08. Besides, the composite z-score was 0.767 in the test with Torsin-1A (Homo sapiens) [18] and 2.03 in test [19]. In addition, the z-score in [7] is -0.158; in test [9], 0.0519 (inactive); in test [11], 0.0436 (inactive); in test [12], -0.555 (inactive); in test [13], -0.532 (inactive); in [14] it was 0.0161 (inactive).

As to `O=C(OCCF)C1=CCC(c2cccc(Cl)c2)O1` (stereo not given), the composite z-score is 0.1 in test [1]; 0.628 in test [2]; 0.475 in test [3]; -0.137 in test [4]; 0.134 in test [5]; -0.211 in test [6]. Besides, the composite z-score in the test with Lefty1 was -0.217; in [8], 0.177; in test [10], 0.236; in test [15], 0.112; in [16] it was -0.0468; with Torsin-1A (Homo sapiens) [17] it was 1.09. Further, the composite z-score in the test with Torsin-1A (Homo sapiens) [18] worked out at 2.19; in [19], 0.299. For the same compound, the z-score in [7] is -0.218; in [9], 0.08 (inactive); in [11] it was -2.33 (inactive); in [12], -0.0826 (inactive); in [13], -0.0137 (inactive); in test [14], 0.351 (inactive).

On to `CCOC(=O)C[C@H]1[C@H](OC(=O)Cc2ccc3c(c2)OCO3)[C@@H](NC(=O)c2ccc(-c3ccccc3)cc2)c2cc(OCCCO)ccc2N1C(=O)c1ccccc1`, for which the composite z-score in test [1] turned out to be 0.18; in test [2] it was 1.06; in [3], 0.356; in test [4], 0.672; in [5], 0.526; in [6] it was 0.685. Further, the composite z-score with Lefty1 was determined as 0.419; in test [8] it was 0.507; in test [10] it was 0.0105; in test [15] it was 0.0534; in test [16], 0.0906; with Torsin-1A (Homo sapiens) [17], 0.328. In addition, the composite z-score was 0.132 with Torsin-1A (Homo sapiens) [18] and 0.358 in [19]. In addition, the z-score in test [7] was 2.42; in test [9] it was -1.16 (inactive); in test [11], -0.299 (inactive); in [12], -1.24 (inactive); in test [13], 3.12 (inactive); in [14] it was -1.27 (inactive).

The values are drawn from PubChem BioAssay.
